# PubChem BioAssay
# A number with no mark means an inactive call.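 The calls were made as follows: active = viability loss from added drug above about 55%, and viability with drug at most 40%, in both replicates (limit read from the data, passing the limit was not always enough); inconclusive = both conditions met in only one replicate; inactive = neither replicate meets both conditions.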
# Assay: reversal of MRP1-mediated doxorubicin resistance, pilot screen, H69AR cells, doxorubicin co-treatment (AID 601)
# Settings: H69AR cells + 2 uM doxorubicin, CellTiter-Glo, 72 h; at 10 µM; active compounds read high
row,Structure (SMILES),differential viability (reversal)
1,O=C1C2ON(c3ccc(Cl)cc3)C(c3ccco3)C2C(=O)N1c1ccccc1 (stereo unspecified),8.97%
2,CCOC(=O)N1CCN(C(=O)c2ccc3c(=O)n(Cc4ccc(OC)cc4)c(=S)[nH]c3c2)CC1,47.4%
3,O=C(O)/C=C/c1ccc(O)c(O)c1,5.39%
4,COC(=O)Nc1sc2c(c1C(N)=O)CCCCCC2,19.3%
5,CC1(C)NC(=O)N(CC(O)CN2CCCC2)C1=O (stereo unspecified),2.99%
6,Cc1cc(=O)n2nc(N3CCCC(C(=O)N4CCc5ccccc54)C3)sc2n1 (stereo unspecified),-2.83%
7,CCN(CC)S(=O)(=O)c1cccc(-c2nnc(SCCOc3ccccc3C)o2)c1,18.7%
8,CCOC(=O)CSC1=C(C#N)C(c2ccc3c(c2)OCO3)CC(=O)N1 (stereo unspecified),-52.4%
9,N#CC1=C(N)OC2=C(CCC/C2=C/c2ccoc2)C1c1ccoc1 (stereo unspecified),2.94%
10,O=C(NCc1ccc2c(c1)OCO2)C1CCC(CNS(=O)(=O)c2ccccc2)CC1 (stereo unspecified),-1.49%
11,COC(=O)CCN(C(=O)c1ccc2c(c1)OCO2)c1ccccn1,7.88%
12,CC1CCCc2sc3nc(NCc4ccco4)n4ncnc4c3c21 (stereo unspecified),-1.71%
13,CCC(=O)OC1(C#CCOc2ccc(OC)cc2)CCN(C)CC1,1.41%
14,O=C(CCCCn1c(=O)c2ccccc2n(Cc2ccc(Cl)cc2)c1=O)NCc1ccco1,-13.4%
15,CC1CNCCN1S(=O)(=O)c1cccc2cnccc12 (stereo unspecified),5.87%
16,CN(Cc1ccccc1)C(=O)c1cc(-c2ccc(Br)cc2)on1,7.97%
